PubChem BioAssay (EPA / NIEHS)
Inconclusive results are not listed. Activity calls are given as the source filed them. The calls were made as follows, unless noted: active = hit-call score of the fitted dose curve at least 0.9, where 1 is the maximum; inconclusive = response in the unintended direction; inactive = score below 0.9.

Assays:
[1] = read-out: X-box binding protein 1 (XBP1), XBP1 (gene 7494); assay: LTEA_HepaRG_XBP1: Life Technologies and Expression Analysis (LTEA) Assay for X-box binding protein 1 (XBP1) using HepaRG (AID 2283540; active = hit-call score of the fitted dose curve at least 0.9, where 1 is the maximum; inactive = score below 0.9); details: mRNA level, 48 h; actives raise or lower the signal
In short: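 Transcript levels of XBP1, measured by qRT-PCR and normalised to three housekeeping genes, were fitted bidirectionally relative to 0.5% DMSO controls. Human HepaRG cells received eight-point half-log dilutions from 100 uM for 48 h.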

[2] = LTEA_HepaRG_LDH_cytotoxicity: Cytotoxicity Assessment in the Life Technologies and Expression Analysis (LTEA) Assay (AID 2283563)
In short: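 Cells were thawed and plated for 48 h. Medium was then replaced with serum-free induction medium. Chemicals (8 half-log points, maximum 100 uM, 0.5% DMSO) were added in duplicate for 48 h, after which spent medium was assayed for LDH.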

[3] = TOX21_p53_BLA_p2_viability: Viability Assessment in the Tox21 HCT-116 p53 Agonism Beta-lactamase Assay, Phase 2 (AID 2283591);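 also: compound exposure lasted 16 h at 37 °C; actives lower the ATP signal meaning cytotoxicity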
In short: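 HCT-116 p53-bla cells (4000/well) rested 5 h at 37C, then received compounds in DMSO (217-fold dilution) for 16 h at 37C, 5% CO2. After the CCF4 read, CellTiter-Glo was added; ATP luminescence was read after 30 min at room temperature.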

[4] = target: Cellular tumor antigen p53 (Homo sapiens) (UniProt P04637); assay: TOX21_p53_BLA_p2_ratio: Tox21 HCT-116 p53 Agonism Beta-lactamase Assay, Ratio, Phase 2 (AID 2283592)
Chain of Cellular tumor antigen p53 (Homo sapiens) (P04637 whole entry, looked up): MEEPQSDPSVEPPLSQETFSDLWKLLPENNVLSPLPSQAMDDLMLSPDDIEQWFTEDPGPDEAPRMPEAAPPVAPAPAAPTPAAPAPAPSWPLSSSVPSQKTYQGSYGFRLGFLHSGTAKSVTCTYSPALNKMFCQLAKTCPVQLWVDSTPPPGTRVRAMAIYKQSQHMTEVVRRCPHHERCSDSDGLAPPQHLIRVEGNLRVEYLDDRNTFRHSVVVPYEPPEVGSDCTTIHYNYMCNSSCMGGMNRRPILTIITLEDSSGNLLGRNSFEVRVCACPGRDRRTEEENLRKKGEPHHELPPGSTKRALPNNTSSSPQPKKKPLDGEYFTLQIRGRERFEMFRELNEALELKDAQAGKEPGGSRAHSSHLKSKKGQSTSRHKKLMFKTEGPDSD
In short: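 Plated HCT116 p53-bla cells (4000/well) received compound after 5 h, then 16 h at 37C/5% CO2. CCF4-AM added, 2 h RT. Ratio of 460 to 530 nm emission taken as the p53 reporter signal.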

[5] = TOX21_p53_BLA_p3_viability: Viability Assessment in the Tox21 HCT-116 p53 Agonism Beta-lactamase Assay, Phase 3 (AID 2283593);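 also: cells exposed to compound for 16 h before reading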
In short: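 HCT-116 cells (4000/well) rested 5 h at 37C, then got DMSO compounds by pin tool (217-fold dilution) for 16 h at 37C, 5% CO2. After the bla read, CellTiter-Glo was added and luminescence read at 30 min, room temperature.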

[6] = target: Cellular tumor antigen p53 (Homo sapiens) (UniProt P04637); assay: TOX21_p53_BLA_p3_ratio: Tox21 HCT-116 p53 Agonism Beta-lactamase Assay, Ratio, Phase 3 (AID 2283596)
In short: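 Cells were seeded at 4000/well, rested 5 h at 37C, then dosed with DMSO compound solutions (217-fold dilution) for 16 h. CCF4-AM substrate was loaded for 2 h at room temperature, and the 460/530 nm emission ratio was fitted for gain of signal versus DMSO.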

[7] = TOX21_p53_BLA_p4_viability: Viability Assessment in the Tox21 HCT-116 p53 Agonism Beta-lactamase Assay, Phase 4 (AID 2283597);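 also: hits lower the luminescence signal meaning cytotoxicity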
In short: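 Readout: ATP luminescence (CellTiter-Glo), measured 30 min after reagent addition at RT. The reagent followed a 2 h CCF4-AM incubation, and the cells had been exposed to compound for 16 h at 37C.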

[8] = TOX21_p53_BLA_p5_viability: Viability Assessment in the Tox21 HCT-116 p53 Agonism Beta-lactamase Assay, Phase 5 (AID 2283600)
In short: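 Workflow: seed 4000 cells per well, wait 5 h, add compounds (DMSO, 217-fold dilution), incubate 16 h, load CCF4-AM 2 h, add CellTiter-Glo, read luminescence after 30 min.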

[9] = target: Cellular tumor antigen p53 (Homo sapiens) (UniProt P04637); assay: TOX21_p53_BLA_p4_ratio: Tox21 HCT-116 p53 Agonism Beta-lactamase Assay, Ratio, Phase 4 (AID 2283601)
In short: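 HCT116 cells carrying an inducible beta-lactamase reporter were plated at 4000 cells/well, rested 5 h, then exposed to compounds in DMSO (217-fold dilution) for 16 h at 37C. CCF4-AM substrate was loaded 2 h at room temperature; 460/530 nm emission ratio scored gain-of-signal versus DMSO.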

[10] = Tanguay_ZF_120hpf_MORT_legacy: (Legacy) Oregon State University Tanguay Lab 120 Hour Post-fertilization zebrafish Assay for Mortality (AID 2283633);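 as to AC50: fitted as increase in binary mortality versus DMSO negative control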
In short: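 5D WT zebrafish, chorion removed 4 hpf; 1 embryo/well from 6 hpf; static exposure to 120 hpf, 28C, dark, sealed. Final DMSO 0.64%. Readout: binary mortality, brightfield, 24 + 120 hpf; DMSO as negative control.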

[11] = Tanguay_ZF_120hpf_YSE_legacy: (Legacy) Oregon State University Tanguay Lab 120 Hour Post-fertilization zebrafish Assay for Yolk Sac Edema (AID 2283634);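 as to AC50: actives raise the incidence of yolk sac edema above the DMSO baseline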
In short: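 Dechorionate (pronase, 4 hpf) → place one 6 hpf embryo per well → static compound exposure, sealed and foil-covered, 28C, to 120 hpf → record yolk sac edema as present or absent. Final DMSO 0.64%.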

[12] = Tanguay_ZF_120hpf_AXIS_legacy: (Legacy) Oregon State University Tanguay Lab 120 Hour Post-fertilization zebrafish Assay for Body Axis Malformation (AID 2283635);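 as to AC50: potency for an increased fraction of larvae scored with body axis malformation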
In short: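 Chorion is removed with pronase at 4 hpf, then single 6 hpf embryos are dosed (final DMSO 0.64%) and held statically at 28C in sealed, foil-covered plates. At 120 hpf body axis malformation is recorded as present or absent.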

[13] = Tanguay_ZF_120hpf_SNOU_legacy: (Legacy) Oregon State University Tanguay Lab 120 Hour Post-fertilization zebrafish Assay for Snout Malformation (AID 2283637)
In short: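 Dechorionated zebrafish, individually housed from 6 hpf in covered, sealed wells at 28C with 0.64% DMSO vehicle, were examined at 120 hpf for snout malformation. Responses were binary and analysed positive-direction relative to DMSO.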

[14] = Tanguay_ZF_120hpf_JAW_legacy: (Legacy) Oregon State University Tanguay Lab 120 Hour Post-fertilization zebrafish Assay for Jaw Malformation (AID 2283638);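 as to AC50: active means more embryos with jaw malformation than DMSO controls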
In short: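 Steps: dechorionate 4 hpf embryos (pronase); plate 1/well at 6 hpf; add test chemical, 0.64% DMSO final; seal, cover, hold at 28C statically to 120 hpf; score jaw defect presence/absence microscopically. Dead embryos not scored.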

[15] = Tanguay_ZF_120hpf_OTIC_legacy: (Legacy) Oregon State University Tanguay Lab 120 Hour Post-fertilization zebrafish Assay for Otic Vesicle Malformation (AID 2283639)
In short: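 Statically exposed wild-type 5D zebrafish embryos, kept sealed and dark at 28C through 120 hours post fertilization, were examined by brightfield microscopy for otic vesicle defects. Responses were recorded as present or absent and analysed relative to DMSO.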

[16] = Tanguay_ZF_120hpf_BRAI_legacy: (Legacy) Oregon State University Tanguay Lab 120 Hour Post-fertilization zebrafish Assay for Brain Malformation (AID 2283641)
In short: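 Wild-type 5D larvae, static waterborne exposure to 120 hpf, 28C, 0.64% v/v DMSO. Brightfield scoring of brain defects, binary; dead embryos excluded. Positive ctrl 5uM trimethyltin chloride.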

[17] = Tanguay_ZF_120hpf_PE_legacy: (Legacy) Oregon State University Tanguay Lab 120 Hour Post-fertilization zebrafish Assay for Pericardial Edema (AID 2283640);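 as to AC50: potency for increased incidence of pericardial edema versus DMSO baseline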
In short: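 Embryos from wild-type 5D adults were staged, then dosed in 0.64% DMSO. They were kept sealed in the dark at 28C until 120 hpf. Pericardial edema was then recorded as present or absent.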

[18] = Tanguay_ZF_120hpf_EYE_legacy: (Legacy) Oregon State University Tanguay Lab 120 Hour Post-fertilization zebrafish Assay for Eye Malformation (AID 2283636);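 also: binary presence or absence of eye malformation scored by brightfield in 120 hpf larvae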
In short: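 Static waterborne exposure of dechorionated zebrafish embryos (strain Tropical 5D), 6 to 120 hpf, sealed plates at 28C, 0.64% DMSO vehicle. Eye malformation is scored as a binary endpoint, with gain of signal analysed relative to DMSO.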

[19] = ATG_XTT_Cytotoxicity: Cytotoxicity Assessment in the Attagene TRANS-FACTORIAL HepG2 Assay (AID 2283584)
In short: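 Cells: human HepG2, transiently transfected with MRTU reporter constructs. Exposure 24 h. Readout: XTT, cell number. Baseline/neg ctrl DMSO; loss-of-signal scored.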

## CCCCC(C#N)(Cn1cncn1)c1ccc(Cl)cc1 (stereo not given)
[1]
  outcome: inactive
[2]
  outcome: inactive
[3]
  outcome: inactive
[4]
  outcome: inactive
[5]
  outcome: inactive
[6]
  outcome: inactive
[7]
  outcome: inactive
[8]
  outcome: inactive
[9]
  outcome: inactive
[10]
  outcome: inactive
[11]
  AC50: 37.7 µM (active)
[12]
  AC50: 56 µM (active)
[13]
  AC50: 48.6 µM (active)
[14]
  AC50: 48 µM (active)
[15]
  outcome: inactive
[16]
  outcome: inactive

## CCOP(=O)(OCC)Oc1nc(Cl)c(Cl)cc1Cl
[1]
  AC50: 83.1 µM (active)
[2]
  outcome: inactive
[3]
  outcome: inactive
[4]
  outcome: inactive
[5]
  outcome: inactive
[6]
  outcome: inactive
[7]
  outcome: inactive
[8]
  outcome: inactive
[9]
  AC50: 61.7 µM (active)
[10]
  AC50: 0.887 µM (active)
[11]
  outcome: inactive
[12]
  outcome: inactive
[13]
  outcome: inactive
[14]
  outcome: inactive
[15]
  outcome: inactive
[17]
  outcome: inactive
[16]
  outcome: inactive

## Cc1ccc(N=CN(C)C=Nc2ccc(C)cc2C)c(C)c1
[1]
  outcome: inactive
[2]
  outcome: inactive
[3]
  outcome: inactive
[4]
  outcome: inactive
[5]
  outcome: inactive
[6]
  outcome: inactive
[7]
  outcome: inactive
[8]
  outcome: inactive
[9]
  outcome: inactive
[10]
  outcome: inactive
[11]
  outcome: inactive
[12]
  outcome: inactive
[13]
  outcome: inactive
[15]
  outcome: inactive
[16]
  outcome: inactive

## COCC(C)N(C(=O)CCl)c1c(C)csc1C (stereo not given)
[1]
  outcome: inactive
[2]
  outcome: inactive
[3]
  outcome: inactive
[4]
  outcome: inactive
[6]
  outcome: inactive
[7]
  outcome: inactive
[8]
  outcome: inactive
[9]
  outcome: inactive
[10]
  AC50: 36.4 µM (active)
[11]
  AC50: 18.3 µM (active)
[12]
  AC50: 27.3 µM (active)
[18]
  AC50: 24.8 µM (active)
[13]
  AC50: 8.23 µM (active)
[14]
  AC50: 25.6 µM (active)
[15]
  AC50: 8.94 µM (active)
[17]
  AC50: 31 µM (active)
[16]
  AC50: 8.88 µM (active)

## CC(C)Oc1cccc(NC(=O)c2ccccc2C(F)(F)F)c1
[1]
  outcome: inactive
[2]
  outcome: inactive
[3]
  outcome: inactive
[4]
  outcome: inactive
[5]
  outcome: inactive
[6]
  outcome: inactive
[7]
  outcome: inactive
[8]
  outcome: inactive
[9]
  outcome: inactive
[10]
  outcome: inactive
[11]
  AC50: 48.7 µM (active)
[12]
  outcome: inactive
[13]
  AC50: 50.4 µM (active)
[14]
  AC50: 40.4 µM (active)
[15]
  outcome: inactive
[16]
  AC50: 38.3 µM (active)

## COP(=S)(OC)Oc1ccc([N+](=O)[O-])c(C)c1
[1]
  outcome: inactive
[2]
  outcome: inactive
[19]
  outcome: inactive
[3]
  outcome: inactive
[4]
  outcome: inactive
[5]
  outcome: inactive
[6]
  outcome: inactive
[7]
  outcome: inactive
[8]
  outcome: inactive
[9]
  outcome: inactive
[10]
  outcome: inactive
[11]
  outcome: inactive
[12]
  outcome: inactive
[18]
  outcome: inactive
[13]
  outcome: inactive
[14]
  outcome: inactive
[15]
  outcome: inactive
[17]
  outcome: inactive
[16]
  outcome: inactive

## CCCN(CC)CC1COC2(CCC(C(C)(C)C)CC2)O1 (stereo not given)
[1]
  outcome: inactive
[2]
  outcome: inactive
[3]
  outcome: inactive
[4]
  outcome: inactive
[5]
  outcome: inactive
[7]
  outcome: inactive
[8]
  outcome: inactive
[10]
  outcome: inactive
[11]
  outcome: inactive
[12]
  outcome: inactive
[18]
  outcome: inactive
[13]
  outcome: inactive
[14]
  outcome: inactive
[15]
  outcome: inactive
[16]
  outcome: inactive
